Rows were chosen to be rich in hits. Some 6.7% of all compounds tested hit in one or more screens of this group.
C diff HTS: inhibitors of Clostridium difficile growth. Clostridium difficile clinical isolate growth, OD600, 24 h; hits give low values. growth activity, negative = inhibition, % at 16 µg/mL (by protocol). hit rate 0.25% among 86,000. AID 1259249;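 active = mean growth activity at or below -80% and every replicate also at or below -80%; inconclusive = mean at or below -80% but some replicate above -80%; inactive = mean growth activity above -80%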;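 note: 0% = DMSO wells and -100% = levofloxacin 16 µg/mL wells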
Pf Dd2 growth: inhibitors of Plasmodium falciparum Dd2 growth | P. falciparum Dd2 growth, SYBR Green, 72 h; hits give low values | activity change, % at 10 µM | hit rate 2.3% among 94,000 | AID 1159554; in the data active = activity change below about -80%; inconclusive = no clear call, values can overlap the other calls
T cruzi growth-1: blocks T. cruzi growth in NIH3T3 culture. T. cruzi beta-gal in NIH3T3, GalScreen luminescence, 90 h. inhibition, % at 8.34 µM. hit rate 5.9% among 77,000. AID 624255;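 active = mean inhibition above about 93%, with at least 55% of replicates each passing it, limit read from the data, passing the limit was not always enough; inconclusive = only one of those two conditions holds; inactive = neither condition holds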
T cruzi growth-2: blocks T. cruzi growth in NIH3T3 host cells; shares compounds with T cruzi growth-1; T. cruzi beta-gal in NIH3T3, GalScreen luminescence, 90 h; inhibition, % at 8.35 µM; hit rate 72% among 5,600; AID 651739;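 active = mean replicate inhibition above about 95% and at least 55% of replicates individually reaching it, limit read from the data; inconclusive = only one of the two criteria is met; inactive = neither criterion is met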
T cruzi growth-3: blocks T. cruzi growth in NIH3T3 host cells | shares compounds with T cruzi growth-1 | T. cruzi beta-gal in NIH3T3, GalScreen luminescence, 90 h | inhibition, % at 2.09 µM | hit rate 21% among 5,600 | AID 651740;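 active = mean inhibition above about 95%, with at least 55% of replicates also reaching it, limit read from the data; inconclusive = meets just one of the two conditions; inactive = meets neither condition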;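 note: plate controls were neutral control median for no effect and positive control median for full effect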
NIH3T3 tox: NIH/3T3 (mouse) viability loss; NIH/3T3 viability, CellTiter-Glo ATP luminescence, 90 h; AID 651742; hit rate 14% among 5,600; cytotoxicity (signal decrease), % at 8.35 µM; shares compounds with T cruzi growth-1;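 active = mean signal decrease across replicates above about 35% based on untreated-well scatter, with enough replicates individually passing, limit read from the data; inconclusive = no rule stated though some were filed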;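 note: 0% = median of neutral control wells and 100% = median of positive control wells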
NIH3T3 tox 2: cytotoxicity in mouse NIH/3T3 fibroblasts | shares compounds with T cruzi growth-1 | NIH/3T3 viability, CellTiter-Glo ATP luminescence, 90 h | inhibition, % at 24.9 µM | hit rate 56% among 5,600;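 active = mean loss of cell viability signal at or above a set limit, and enough replicates individually reaching it; inconclusive = meets only the mean limit or only the replicate share; inactive = meets neither condition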;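 note: 0% = median of neutral control wells and 100% = median of positive control wells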
* = called active by the depositor; u = inconclusive; x = no result shown.

SMILES	C diff HTS	Pf Dd2 growth	T cruzi growth-1	T cruzi growth-2	T cruzi growth-3	NIH3T3 tox	NIH3T3 tox 2
C[C@H](CO)N1C[C@H](C)[C@H](CN(C)S(=O)(=O)c2cccs2)OCCCC[C@H](C)Oc2ccc(NC(=O)NC3CCCCC3)cc2C1=O	-12	-44	101*	88	24	22	-6
CC(C)NC(=O)N(C)C[C@@H]1OCCCC[C@@H](C)Oc2ccc(NS(C)(=O)=O)cc2C(=O)N([C@H](C)CO)C[C@H]1C	x	36	-17	x	x	x	x
N#C[C@H]1[C@H](c2ccc(-c3ccccc3F)cc2)[C@H](CO)N1C(=O)C1CC1	3	-12	30	x	x	x	x
C[C@@H]1CN([C@H](C)CO)C(=O)c2cc(N(C)C)ccc2O[C@@H](C)CCCCO[C@H]1CN(C)Cc1ccc(C(F)(F)F)cc1	22	-23	120*	99*	113*	7	106*
CNC[C@@H]1Oc2ncc(-c3ccccc3C)cc2C(=O)N([C@H](C)CO)C[C@H]1C	6	x	24	x	x	x	x
Cc1ccc(S(=O)(=O)Nc2ccc3c(c2)C(=O)N([C@H](C)CO)C[C@H](C)[C@@H](CN(C)C(=O)Nc2cccc4ccccc24)OCCCC[C@H](C)O3)cc1	-1	-72	99*	110*	105*	-28	-9
COc1ccc(NC(=O)Nc2ccc3c(c2)C(=O)N([C@@H](C)CO)C[C@@H](C)[C@H](CN(C)Cc2ccccc2)OCCCC[C@H](C)O3)cc1	1	-39	100*	110*	42	9	35*
C[C@@H]1CN([C@H](C)CO)C(=O)c2cc(NC(=O)Nc3cccc4ccccc34)ccc2O[C@H]1CN(C)Cc1ccc(C(F)(F)F)cc1	-5	9	106*	105*	59	20	u
N#C[C@H]1[C@@H](c2ccc(C#Cc3cccc(F)c3)cc2)[C@H](CO)N1C(=O)C1CCC1	-15	-44	100*	96*	105*	20	103*
C[C@H](CO)N1C[C@H](C)[C@H](CN(C)S(=O)(=O)c2ccc(Cl)cc2)OCc2cnnn2CCCC1=O	6	-12	u	-13	-14	-6	15
N#C[C@H]1[C@@H](c2ccc(C#Cc3cccc(F)c3)cc2)[C@@H](CO)N1C(=O)C1CC1	13	-19	85	x	x	x	x
C[C@@H]1CN([C@@H](C)CO)C(=O)c2cc(C3=CCCC3)cnc2O[C@H]1CN(C)C(=O)Nc1ccc(C(F)(F)F)cc1	-9	-15	99*	102*	56	21	6
CN1C(=O)c2cc(NS(C)(=O)=O)ccc2OC[C@@H]2O[C@H](CC(=O)NC3CCCCC3)CC[C@H]21	-2	x	-5	x	x	x	x
C[C@H]1CN([C@@H](C)CO)S(=O)(=O)c2ccc(-c3ccncc3)cc2O[C@@H]1CN(C)Cc1ccccc1	-3	-59	90	x	x	x	x
O=C(C[C@@H]1C=C[C@H](NS(=O)(=O)c2ccccc2)[C@H](CO)O1)N1CCc2ccccc2C1	-3	-21	15	x	x	x	x
C[C@@H]1CCCCO[C@@H](CN(C)Cc2ccc(C(=O)Nc3ccccc3N)cc2)[C@@H](C)CN([C@H](C)CO)C(=O)c2cc(NS(C)(=O)=O)ccc2O1	1	-71	x	x	x	x	x
C[C@H](CO)N1C[C@H](C)[C@@H](CN(C)Cc2ccccc2)Oc2cc(-c3ccccc3)ccc2S1(=O)=O	15	-41	67	x	x	x	x
C[C@@H]1CN([C@H](C)CO)S(=O)(=O)c2ccc(C#CCN(C)C)cc2O[C@H]1CN(C)Cc1ccccc1	-2	-58	107*	97*	84	45*	104*
C[C@@H]1CN([C@@H](C)CO)C(=O)c2cc(NC(=O)Nc3ccc(C(F)(F)F)cc3)ccc2O[C@@H](C)CCCCO[C@H]1CN(C)C(=O)C1CCCCC1	1	-68	119*	108*	111*	3	7
COc1ccc(NC(=O)N(C)C[C@@H]2Oc3ncc(-c4cccnc4)cc3C(=O)N([C@@H](C)CO)C[C@H]2C)cc1	0	30	-54	x	x	x	x
CC=Cc1ccc2n(c1=O)C[C@@H]1[C@@H](CO)[C@H](C(=O)NCC)[C@H]2N1S(=O)(=O)c1cn(C)cn1 (mixture of isomers)	-6	-3	47	x	x	x	x
C[C@@H]1CN([C@@H](C)CO)C(=O)c2ccccc2-c2ccccc2CO[C@@H]1CN(C)S(=O)(=O)c1cccs1	3	3	115*	92	7	2	u
C[C@@H]1CCCCO[C@H](CN(C)C(=O)Nc2cccc3ccccc23)[C@@H](C)CN([C@@H](C)CO)C(=O)c2cc(NC(=O)c3ccccc3)ccc2O1	4	-82*	u	107*	84	26	36*
CCCN(C)C[C@H]1Oc2cc(C#CC3CCCCC3)ccc2S(=O)(=O)N([C@@H](C)CO)C[C@@H]1C	18	-22	58	x	x	x	x
C[C@@H]1CN([C@@H](C)CO)S(=O)(=O)c2ccc(-c3ccc(C#N)cc3)cc2O[C@@H]1CN(C)Cc1cccc(F)c1	10	-18	x	x	x	x	x
SMILES	C diff HTS	Pf Dd2 growth	T cruzi growth-1	T cruzi growth-2	T cruzi growth-3	NIH3T3 tox	NIH3T3 tox 2
COc1cccc(S(=O)(=O)N2CCCCN3[C@@H](CO)[C@H](c4ccc(C#CC5CC5)cc4)[C@@H]3C2)c1	12	4	107*	109*	89	16	105*
C[C@H]1CCCCO[C@H](CN(C)C(=O)Nc2ccc3c(c2)OCO3)[C@@H](C)CN([C@@H](C)CO)C(=O)c2cc(NC(=O)Nc3ccc(F)cc3)ccc2O1	-3	-65	72	x	x	x	x
CCC(=O)Nc1ccc2c(c1)C(=O)N(C)[C@H]1CC[C@@H](CC(=O)N3CCCCC3)O[C@H]1CO2	-7	2	1	x	x	x	x
C[C@@H]1CN([C@@H](C)CO)S(=O)(=O)c2ccc(C#Cc3ccc(F)cc3)cc2O[C@@H]1CN(C)S(C)(=O)=O	-3	-11	u	91	36	36*	74*
C[C@H](CO)N1C[C@H](C)[C@H](CN(C)Cc2ccc(C(F)(F)F)cc2)Oc2c(NC(=O)Nc3ccc(C(F)(F)F)cc3)cccc2C1=O	30	12	101*	u	77	-4	75*
COc1cccc(NC(=O)N2C[C@H](O)COC[C@H]3O[C@H](CC(=O)NCCCN4CCOCC4)CC[C@@H]32)c1	0	21	x	x	x	x	x
CO[C@H](CN(C)Cc1ccc(-c2ccccn2)cc1)[C@@H](C)CN(C(=O)Nc1ccc(F)cc1)[C@@H](C)CO	x	-14	100*	102*	34	17	12
O=C(C[C@@H]1CC[C@H](NC(=O)CN2CCOCC2)[C@H](CO)O1)NCc1cccc(F)c1	x	11	11	x	x	x	x
O=C(Nc1ccc(C(F)(F)F)cc1)N[C@H]1CC[C@H](CCNC(=O)c2ccccc2F)O[C@H]1CO	1	-12	5	x	x	x	x
CCCN(C)C[C@@H]1OCCCC[C@@H](C)Oc2ccc(NS(=O)(=O)c3ccc(F)cc3)cc2C(=O)N([C@H](C)CO)C[C@@H]1C	2	6	93	x	x	x	x
COc1cccc(S(=O)(=O)Nc2ccc3c(c2)[C@H]2C[C@H](CC(=O)NCc4cccc(F)c4)O[C@@H](CO)[C@H]2O3)c1	3	-38	u	82	12	-10	-12

Source: PubChem
